Assay results: ChEMBL document CHEMBL2218924, “A broad activity screen in support of a chemogenomic map for kinase signalling research and drug discovery” (Biochem J, 2013)

Key:
[1] = target: Mitogen-activated protein kinase 10 (Homo sapiens) (UniProt P53779); details: at 10 µM
[2] = target: Vascular endothelial growth factor receptor 2 (Homo sapiens) (UniProt P35968); details: at 1 µM
[3] = target: Vascular endothelial growth factor receptor 2 (Homo sapiens) (UniProt P35968); details: at 10 µM
[4] = target: LIM domain kinase 1 (Homo sapiens) (UniProt P53667); details: at 1 µM
Sequence of LIM domain kinase 1 (Homo sapiens) (P53667 whole entry, looked up, the tested form may be a part): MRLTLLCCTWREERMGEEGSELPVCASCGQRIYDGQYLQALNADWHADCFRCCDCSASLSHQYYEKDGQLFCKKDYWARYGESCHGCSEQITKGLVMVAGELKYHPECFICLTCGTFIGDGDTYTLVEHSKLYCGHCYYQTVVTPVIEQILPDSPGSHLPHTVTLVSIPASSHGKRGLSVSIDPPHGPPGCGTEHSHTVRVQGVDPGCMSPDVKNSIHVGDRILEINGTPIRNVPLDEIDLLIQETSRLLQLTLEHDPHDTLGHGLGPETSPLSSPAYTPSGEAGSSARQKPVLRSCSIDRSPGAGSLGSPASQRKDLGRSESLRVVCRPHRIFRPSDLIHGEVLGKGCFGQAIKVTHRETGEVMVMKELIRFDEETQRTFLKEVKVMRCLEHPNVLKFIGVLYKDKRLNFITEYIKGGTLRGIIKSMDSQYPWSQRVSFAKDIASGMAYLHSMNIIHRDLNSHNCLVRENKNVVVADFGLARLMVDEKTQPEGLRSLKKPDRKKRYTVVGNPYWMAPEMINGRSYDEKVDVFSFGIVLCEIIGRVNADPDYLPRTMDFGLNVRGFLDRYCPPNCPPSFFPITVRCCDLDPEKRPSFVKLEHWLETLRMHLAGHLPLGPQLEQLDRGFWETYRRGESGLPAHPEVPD

[5] = target: LIM domain kinase 1 (Homo sapiens) (UniProt P53667); details: at 10 µM
[6] = target: T1, Serine/threonine-protein kinase STK11 (Homo sapiens) (UniProt Q15831); details: at 1 µM
T1 sequence (whole entry): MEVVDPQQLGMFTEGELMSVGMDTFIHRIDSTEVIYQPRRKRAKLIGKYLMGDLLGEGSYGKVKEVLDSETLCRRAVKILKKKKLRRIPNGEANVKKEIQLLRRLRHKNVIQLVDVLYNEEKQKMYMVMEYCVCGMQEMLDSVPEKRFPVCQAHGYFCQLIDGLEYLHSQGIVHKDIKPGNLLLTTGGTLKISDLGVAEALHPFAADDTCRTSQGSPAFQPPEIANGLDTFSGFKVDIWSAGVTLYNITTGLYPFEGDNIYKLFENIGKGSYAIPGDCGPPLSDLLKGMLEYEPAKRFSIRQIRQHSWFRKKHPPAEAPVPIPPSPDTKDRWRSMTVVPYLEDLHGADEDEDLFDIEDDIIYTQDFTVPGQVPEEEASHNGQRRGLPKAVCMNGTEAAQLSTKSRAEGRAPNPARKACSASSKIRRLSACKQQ

[7] = target: T1, Serine/threonine-protein kinase STK11 (Homo sapiens); details: at 10 µM
[8] = target: Serine/threonine-protein kinase 10 (Homo sapiens) (UniProt O94804); details: at 1 µM
Sequence of Serine/threonine-protein kinase 10 (Homo sapiens) (O94804 whole entry, looked up): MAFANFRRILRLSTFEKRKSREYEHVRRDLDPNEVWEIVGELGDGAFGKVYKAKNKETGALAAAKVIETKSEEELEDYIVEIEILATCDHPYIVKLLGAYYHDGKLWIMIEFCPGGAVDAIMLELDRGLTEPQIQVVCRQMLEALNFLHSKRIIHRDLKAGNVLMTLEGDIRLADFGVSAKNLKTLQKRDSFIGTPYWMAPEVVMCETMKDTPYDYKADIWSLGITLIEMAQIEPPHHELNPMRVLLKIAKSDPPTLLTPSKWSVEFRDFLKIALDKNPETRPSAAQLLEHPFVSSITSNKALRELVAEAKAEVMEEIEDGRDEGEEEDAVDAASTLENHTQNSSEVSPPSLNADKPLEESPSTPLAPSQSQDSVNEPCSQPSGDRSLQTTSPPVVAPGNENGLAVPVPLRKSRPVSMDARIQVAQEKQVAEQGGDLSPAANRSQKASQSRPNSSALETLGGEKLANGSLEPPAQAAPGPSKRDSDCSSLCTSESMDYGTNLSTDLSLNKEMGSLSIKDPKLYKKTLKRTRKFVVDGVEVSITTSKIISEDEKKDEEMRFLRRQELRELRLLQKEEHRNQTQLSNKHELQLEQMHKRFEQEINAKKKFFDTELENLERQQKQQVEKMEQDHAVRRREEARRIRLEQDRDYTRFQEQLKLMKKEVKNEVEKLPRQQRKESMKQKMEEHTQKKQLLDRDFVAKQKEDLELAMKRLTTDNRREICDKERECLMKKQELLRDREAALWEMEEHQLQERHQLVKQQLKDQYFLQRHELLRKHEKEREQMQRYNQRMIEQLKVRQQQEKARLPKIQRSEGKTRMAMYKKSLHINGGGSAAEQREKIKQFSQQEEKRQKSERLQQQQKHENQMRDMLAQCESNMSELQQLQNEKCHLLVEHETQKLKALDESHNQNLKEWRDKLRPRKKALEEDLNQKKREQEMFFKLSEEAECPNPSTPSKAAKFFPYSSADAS

[9] = target: Serine/threonine-protein kinase 10 (Homo sapiens) (UniProt O94804); details: at 10 µM
[10] = target: Tyrosine-protein kinase Lck (Homo sapiens) (UniProt P06239); details: at 1 µM
Sequence of Tyrosine-protein kinase Lck (Homo sapiens) (P06239 2-509 limits assumed): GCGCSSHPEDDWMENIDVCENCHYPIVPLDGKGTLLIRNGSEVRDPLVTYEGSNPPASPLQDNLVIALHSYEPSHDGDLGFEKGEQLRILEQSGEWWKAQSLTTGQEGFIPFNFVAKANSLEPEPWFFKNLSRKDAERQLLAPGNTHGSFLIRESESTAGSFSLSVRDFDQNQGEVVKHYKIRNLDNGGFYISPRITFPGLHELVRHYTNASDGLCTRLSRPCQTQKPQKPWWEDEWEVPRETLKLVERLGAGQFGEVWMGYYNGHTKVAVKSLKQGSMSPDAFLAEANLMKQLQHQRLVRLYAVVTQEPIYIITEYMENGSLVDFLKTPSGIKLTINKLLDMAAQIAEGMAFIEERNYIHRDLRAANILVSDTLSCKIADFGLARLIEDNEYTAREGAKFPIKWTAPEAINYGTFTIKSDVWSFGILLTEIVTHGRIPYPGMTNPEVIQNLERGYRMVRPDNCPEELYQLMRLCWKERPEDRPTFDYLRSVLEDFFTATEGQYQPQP

Sequence of Mitogen-activated protein kinase 10 (Homo sapiens) (P53779 whole entry): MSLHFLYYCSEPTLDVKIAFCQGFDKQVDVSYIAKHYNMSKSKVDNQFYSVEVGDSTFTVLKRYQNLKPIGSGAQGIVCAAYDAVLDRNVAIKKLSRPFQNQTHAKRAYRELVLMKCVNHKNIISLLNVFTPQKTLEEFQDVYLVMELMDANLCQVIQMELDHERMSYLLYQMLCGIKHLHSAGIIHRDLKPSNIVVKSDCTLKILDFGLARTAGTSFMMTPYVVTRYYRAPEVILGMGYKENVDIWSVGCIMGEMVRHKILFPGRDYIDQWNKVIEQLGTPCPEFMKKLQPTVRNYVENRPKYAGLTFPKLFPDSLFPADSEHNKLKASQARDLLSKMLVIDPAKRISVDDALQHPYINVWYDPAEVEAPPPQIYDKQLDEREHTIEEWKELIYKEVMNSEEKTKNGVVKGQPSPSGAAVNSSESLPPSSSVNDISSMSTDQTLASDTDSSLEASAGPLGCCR
Sequence of Vascular endothelial growth factor receptor 2 (Homo sapiens) (P35968 whole entry, the tested form may be a part): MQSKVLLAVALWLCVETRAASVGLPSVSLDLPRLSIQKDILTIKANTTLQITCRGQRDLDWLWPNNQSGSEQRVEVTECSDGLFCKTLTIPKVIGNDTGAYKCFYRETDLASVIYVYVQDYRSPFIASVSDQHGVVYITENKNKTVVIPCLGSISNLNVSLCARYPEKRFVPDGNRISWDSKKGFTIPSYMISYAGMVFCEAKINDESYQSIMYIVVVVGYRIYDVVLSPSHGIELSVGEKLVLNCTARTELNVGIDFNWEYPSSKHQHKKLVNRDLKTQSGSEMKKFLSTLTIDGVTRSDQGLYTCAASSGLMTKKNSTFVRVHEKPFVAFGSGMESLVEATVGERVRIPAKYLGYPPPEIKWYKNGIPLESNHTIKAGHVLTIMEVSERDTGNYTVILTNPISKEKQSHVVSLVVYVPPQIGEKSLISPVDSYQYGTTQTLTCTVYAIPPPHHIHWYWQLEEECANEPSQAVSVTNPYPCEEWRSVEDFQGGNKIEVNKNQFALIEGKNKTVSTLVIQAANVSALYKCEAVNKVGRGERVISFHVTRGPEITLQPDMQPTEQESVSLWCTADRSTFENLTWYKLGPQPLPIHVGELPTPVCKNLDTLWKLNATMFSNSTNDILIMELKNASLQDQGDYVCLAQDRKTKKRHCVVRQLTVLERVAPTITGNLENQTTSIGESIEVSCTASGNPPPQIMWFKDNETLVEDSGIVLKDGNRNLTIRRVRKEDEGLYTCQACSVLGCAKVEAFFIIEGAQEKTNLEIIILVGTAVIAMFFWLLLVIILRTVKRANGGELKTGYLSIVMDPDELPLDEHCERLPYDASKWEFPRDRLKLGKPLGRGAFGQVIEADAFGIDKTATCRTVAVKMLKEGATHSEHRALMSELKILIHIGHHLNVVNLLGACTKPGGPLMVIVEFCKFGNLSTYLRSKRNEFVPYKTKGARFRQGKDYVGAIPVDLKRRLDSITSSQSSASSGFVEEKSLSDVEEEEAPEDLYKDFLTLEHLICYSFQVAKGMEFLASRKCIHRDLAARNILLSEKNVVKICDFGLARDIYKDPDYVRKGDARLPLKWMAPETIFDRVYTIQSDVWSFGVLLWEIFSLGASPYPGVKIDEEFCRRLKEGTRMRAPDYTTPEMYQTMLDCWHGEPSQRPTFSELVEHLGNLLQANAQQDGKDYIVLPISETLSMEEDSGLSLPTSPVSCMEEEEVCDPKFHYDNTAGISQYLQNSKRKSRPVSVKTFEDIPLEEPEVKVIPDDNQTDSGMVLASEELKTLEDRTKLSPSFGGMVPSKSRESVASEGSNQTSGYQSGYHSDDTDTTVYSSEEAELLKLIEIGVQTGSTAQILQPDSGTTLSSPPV

| SMILES | residual activity [1] | residual activity [2] | residual activity [3] | residual activity [4] | residual activity [5] | residual activity [6] | residual activity [7] | residual activity [8] | residual activity [9] | residual activity [10] |
| --- | --- | --- | --- | --- | --- | --- | --- | --- | --- | --- |
| Cn1sc(=O)n(Cc2ccccc2)c1=O | 94% | 99% | 91% | 86% | 79% | 97% | 93% | 95% | 95% | – |
| CN(C)S(=O)(=O)c1ccc2c(c1)/C(=C/c1cc3c([nH]1)CCCC3)C(=O)N2 | 81% | 51% | 40% | 90% | 77% | 99% | 96% | 63% | 78% | – |
| CC(C)c1nn(-c2c(Cl)cccc2Cl)c2nc(Cc3ccc(OCCO)cc3)[nH]c(=O)c12 | 29% | 98% | 89% | 102% | 84% | 90% | 48% | 55% | 55% | 104% |
| O=c1cc(N2CCNCC2)oc2c(-c3ccccc3)cccc12 | 89% | 100% | 89% | 92% | 86% | 97% | 92% | 95% | 89% | – |
| NCCNc1ncc(C(N)=O)c(Nc2cccc(C(F)(F)F)c2)n1 | 46% | 101% | 78% | 102% | 50% | 74% | 20% | – | – | 80% |
| O=C1NC(=O)c2c1c1c3ccccc3[nH]c1n1cncc21 | 11% | 10% | 8% | 71% | 48% | 84% | 62% | 70% | 58% | 61% |
| O=C(NC(NC(=S)Nc1ccc(F)c([N+](=O)[O-])c1)C(Cl)(Cl)Cl)C(c1ccccc1)c1ccccc1 (stereo not drawn) | 79% | 104% | 102% | 90% | 75% | 98% | 103% | – | – | 95% |
| COc1cc2nccc(Oc3ccc(NC(=S)NC(=O)c4ccccc4C)cc3)c2cc1OC | 79% | 4% | 3% | 60% | 28% | 98% | 90% | 6% | 7% | 1% |
| COc1ccc2c(c1)c(C1=C(c3c[nH]c4ccccc34)C(=O)NC1=O)cn2CCCN(C)C | 37% | 28% | 3% | 99% | 65% | 101% | 99% | 54% | 22% | – |
| CCCC(=O)Oc1ccc2[nH]c(C(=O)c3cc4ccccc4[nH]3)cc2c1 | 69% | 94% | 70% | 98% | 80% | 98% | 96% | 85% | 96% | 89% |
| COc1cc2c(cc1OC)-c1n[nH]c(Nc3cccc(F)c3)c1C2 | 33% | 75% | 25% | 13% | 2% | – | – | 59% | 37% | – |
| c1ccc(-c2cnc(Nc3ccc(OCCN4CCCC4)cc3)s2)cc1 | 36% | 10% | 4% | 64% | 16% | 108% | 103% | 75% | 55% | 58% |
| CCN1/C(=C/C(C)=O)Sc2ccc(OC)cc21 | 64% | – | – | – | – | – | – | – | – | – |
| O=C1Nc2ccc(Cl)cc2/C1=C/c1cc(Cl)c(O)c(Cl)c1 | 32% | 13% | 1% | 88% | 42% | 91% | 86% | 67% | 47% | 95% |
| Nc1ncnc2c1cnn2-c1ccccc1 | 70% | 102% | 83% | 99% | 67% | 96% | 98% | 98% | 85% | – |
| CC(C)(C)c1nc2c3ccc(F)cc3c3c(=O)[nH]ccc3c2[nH]1 | -7% | 65% | 24% | 98% | 63% | – | – | 72% | 32% | – |
| COc1cc2ncnc(Nc3cccc(Cl)c3)c2cc1OC | 50% | 60% | 16% | 111% | 41% | 100% | 101% | 24% | 8% | 52% |
| Nc1ncnc2[nH]nc(Nc3ccc(F)cc3)c12 | 92% | 97% | 54% | 90% | 58% | 102% | – | 53% | 7% | 49% |
| Cn1c2ccccc2c2c3c(c4c5ccccc5n(CCC#N)c4c21)CNC3=O | 9% | 7% | 6% | 48% | 20% | 82% | 96% | 21% | 8% | – |
| O=C(c1cc2cc(O)ccc2[nH]1)c1cc2cc(O)ccc2[nH]1 | 33% | 18% | 3% | 74% | 41% | 100% | – | 55% | 20% | 16% |
| CCN(CC)CCNC(=O)c1c(C)[nH]c(/C=C2\C(=O)Nc3ccc(Cl)cc32)c1C | 75% | 2% | 1% | 99% | 44% | – | – | 15% | 5% | 12% |
| CC(C)(C)n1nc(Cc2cccc3ccccc23)c2c(N)ncnc21 | -1% | 69% | 14% | 101% | 69% | 91% | 61% | 80% | 41% | 36% |
| O=c1cc(N2CCOCC2)oc2c1ccc1ccccc12 | 70% | 103% | 87% | 108% | 92% | 102% | 93% | 98% | 91% | – |
| CCCCc1c(-c2ccc(OC)cc2)[nH]c2nccnc12 | 41% | 73% | 68% | 50% | 57% | 108% | 101% | – | 110% | 55% |
| CCCCc1c(-c2ccc(O)cc2)[nH]c2nccnc12 | 23% | 77% | 42% | 64% | 53% | – | 73% | 80% | 90% | 48% |

| SMILES | residual activity [1] | residual activity [2] | residual activity [3] | residual activity [4] | residual activity [5] | residual activity [6] | residual activity [7] | residual activity [8] | residual activity [9] | residual activity [10] |
| --- | --- | --- | --- | --- | --- | --- | --- | --- | --- | --- |
| Nc1ncnc2c1c(-c1ccc(Oc3ccccc3)cc1)cn2C1CCCC1 | 81% | 24% | 3% | 72% | 13% | 105% | 91% | 73% | 38% | 1% |
| Nc1nc(Nc2ccc(S(N)(=O)=O)cc2)nn1C(=O)c1c(F)cccc1F | 12% | 33% | 4% | 12% | 2% | 99% | 95% | 17% | 6% | 58% |
| O=C(CCCc1ccc(-c2ccccc2F)cc1)Nc1ccc(O)cc1 | 94% | 110% | 108% | 96% | 85% | 100% | 97% | 112% | 94% | 99% |
| O=C(O)/C=C/c1cc(Br)c(Br)c(Br)c1Br | 46% | 99% | 81% | 105% | 71% | 93% | 38% | 94% | 58% | 77% |
| NC(=O)Nc1sc(-c2ccc(F)cc2)cc1C(N)=O | 33% | 41% | 6% | 46% | 7% | 92% | 73% | – | – | – |
| O=C1NC(=O)C(c2cn(CCCO)c3ncccc23)=C1c1cnccn1 | 86% | 64% | 63% | – | 80% | 85% | 75% | 94% | 80% | – |
| CCOc1nc(NC(=O)Cc2cc(OC)ccc2OC)cc(N)c1C#N | -2% | – | – | – | – | – | – | – | – | – |
| O=C(Nc1ccc(Cl)cc1)c1ccccc1NCc1ccncc1 | 123% | 3% | 4% | – | – | 101% | 99% | 82% | 64% | – |
| O=S(=O)(NCCNC/C=C/c1ccc(Br)cc1)c1cccc2cnccc12 | – | – | 62% | 79% | 29% | – | – | 71% | 53% | – |
| O=C(Nc1nc2ccccc2n1CCN1CCOCC1)c1cccc([N+](=O)[O-])c1 | – | – | – | 105% | 88% | 100% | 100% | – | – | – |
| O=c1c(-c2ccc(F)cc2)c(-c2ccncc2)[nH]n1-c1ccc(Cl)cc1 | -2% | 102% | 54% | – | – | – | – | – | 99% | – |
| N#C/C(=C1/Nc2ccccc2S1)c1ccnc(NCCc2cccnc2)n1 | – | – | – | – | – | 96% | 81% | 78% | 39% | – |
| NC(=O)c1ccc(-c2nc(-c3ccc4c(c3)OCCO4)c(-c3ccccn3)[nH]2)cc1 | – | – | – | – | – | – | – | 65% | 68% | – |
| O=C1C(Cl)=C(N2C(=O)CCC2=O)C(=O)c2ccccc21 | 94% | – | – | 88% | 81% | 94% | 89% | 95% | 90% | 76% |
| O=S(=O)(c1cccc2cnccc12)N1CCCNCC1 | – | – | – | – | – | 100% | – | – | – | – |
| Cc1cc(C)c(/C=C2\C(=O)Nc3ccccc32)[nH]1 | – | 4% | 2% | – | – | – | – | – | 45% | – |
| CCOC(=O)c1c(C)[nH]c(/C=C2\C(=O)Nc3ccccc32)c1C | – | 16% | 28% | – | – | – | – | – | – | – |
| CN([C@@H](Cc1ccc(OS(=O)(=O)c2cccc3cnccc23)cc1)C(=O)N1CCN(c2ccccc2)CC1)S(=O)(=O)c1cccc2cnccc12 | 75% | – | – | 99% | 86% | – | – | – | – | 144% |
| COc1ccc(CNC(=O)Nc2ncc([N+](=O)[O-])s2)cc1 | 57% | – | – | – | – | – | – | – | – | 80% |
| CC(C)[C@H](CO)Nc1nc(Nc2cc(N)cc(Cl)c2)c2ncn(C(C)C)c2n1 | 67% | – | – | – | 85% | – | 72% | 57% | 17% | – |
| O=C1Nc2ccccc2/C1=C\c1c(Cl)[nH]c2ccccc12 | 47% | – | 30% | – | 71% | – | – | 84% | 36% | 83% |
| O=C1Cc2c([nH]c3ccc(Br)cc23)-c2ccccc2N1 | – | 74% | 31% | 89% | 80% | 97% | 95% | 96% | 56% | – |
| O=C1NC(=O)C(c2c[nH]c3ccccc23)=C1c1c[nH]c2ccccc12 | -3% | 16% | 2% | – | 50% | 100% | 97% | 39% | 15% | 78% |
| COc1cc2nccc(Oc3ccc(NC(=O)Nc4cc(C)on4)c(Cl)c3)c2cc1OC | – | – | – | 67% | 14% | 99% | 101% | 8% | 8% | 3% |
| N#Cc1c(NC(=O)c2cccc3ccccc23)sc2c1CCCC2 | 0% | – | 96% | 92% | 82% | 86% | 93% | 90% | 92% | – |
